# Measured values published in PubChem BioAssay AID778 (Sanford-Burnham Center for Chemical Genomics, 2007).
# About 20,000 (21%) of roughly 96,000 compounds were called active.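 The calls were made as follows: active = CYP2C19 inhibition above a set limit at 5 µM in the primary screen (cut at about 50% in these data); inactive = the rest.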 The list is a sample of the results. Residues, ends and D or L forms follow the SMILES beside them. *: point of attachment. Bz = O=C(c1ccccc1)*
# Target: Cytochrome P450 2C19 (Homo sapiens) (UniProt P33261)
# Experiment: blockers of cytochrome P450 2C19 activity – biochemical, luminescence, ADME assay, primary screen (AID 778);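 also: plate controls were negative control wells for no effect and 2.5 mM tranylcypromine positive control for full effect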
# Conditions: CYP2C19 Supersomes, luciferin-H EGE luminescence, 30 min; at 5 µM; stronger effect = higher value
# Chain of Cytochrome P450 2C19 (Homo sapiens) (P33261 whole entry, looked up): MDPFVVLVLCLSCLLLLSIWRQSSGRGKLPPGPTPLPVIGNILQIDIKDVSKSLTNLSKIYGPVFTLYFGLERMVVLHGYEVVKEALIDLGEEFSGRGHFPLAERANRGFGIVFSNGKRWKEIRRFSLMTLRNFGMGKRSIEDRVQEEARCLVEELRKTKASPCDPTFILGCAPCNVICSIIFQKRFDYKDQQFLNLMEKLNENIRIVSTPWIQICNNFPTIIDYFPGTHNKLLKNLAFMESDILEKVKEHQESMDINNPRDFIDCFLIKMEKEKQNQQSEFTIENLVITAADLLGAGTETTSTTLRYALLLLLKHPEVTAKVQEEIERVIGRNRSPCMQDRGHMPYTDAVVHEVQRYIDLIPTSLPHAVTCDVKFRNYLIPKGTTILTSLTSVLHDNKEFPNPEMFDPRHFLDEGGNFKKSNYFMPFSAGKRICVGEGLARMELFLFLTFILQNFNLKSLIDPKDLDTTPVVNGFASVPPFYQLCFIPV
row,Compound,inhibition
1,COc1ccc(C(=O)NNC(=O)c2cnccn2)cc1[N+](=O)[O-],11.1% (inactive)
2,Cc1ccc(S(=O)(=O)N2CCCC2C(=O)NCc2ccco2)cc1 (stereo unspecified),81.7% (active)
3,CCOc1ccc2cc(C#N)c(SCC(=O)OC)nc2c1,4.1% (inactive)
4,O=C(Nc1nnc(CCc2ccccc2)s1)C1CCCO1 (stereo unspecified),15.6% (inactive)
5,c1cc(-n2cnnn2)ccc1NC1=NCCC1,-15.7% (inactive)
6,O=C(Nc1nsc(-c2ccccc2)n1)c1ccncc1,93.3% (active)
7,O=C(CN(CC1CCCO1)C(=O)CNS(=O)(=O)c1ccccc1)NCc1ccccc1 (stereo unspecified),4.5% (inactive)
8,O=C(O)c1cccc2c1C(=O)N(C1CCCCC1)C2,-19.3% (inactive)
9,CC(C)c1nc(N2CCOCC2)c(C#N)c2c1COC(C)(C)C2,55.5% (active)
10,O=C(CCS(=O)(=O)c1cccc2nsnc12)N1CCN(c2ccccc2F)CC1,45.5% (inactive)
11,CCCC(=O)Nc1c(O)c2ccccc2[nH]c1=O,-8.7% (inactive)
12,CS(=O)(=O)N(CC(=O)N1CCN(Cc2ccc3c(c2)OCO3)CC1)c1ccc2c(c1)OCO2,-4.8% (inactive)
13,Cc1ccc(S(=O)(=O)NCCN2CCOCC2)cc1C,24.8% (inactive)
14,COc1ccc(C(=O)NC(=S)Nc2ccccc2N2CCN(S(C)(=O)=O)CC2)cc1OC,75.2% (active)
15,O=C(O)CN1C(=O)CC(Cc2ccccc2)C1=O (stereo unspecified),-1% (inactive)
16,O=C(COC(=O)c1ccc2c(c1)OCCO2)NCc1ccccc1,6.9% (inactive)
17,O=[N+]([O-])c1ccc(N2CCN(S(=O)(=O)c3ccc4ccccc4c3)CC2)cc1NCc1ccco1,19.1% (inactive)
18,COc1ccc(C(=O)Nc2ccc3c(c2)OCO3)cc1OC,39.8% (inactive)
19,CCOC(=O)N1CCC(NC(=O)CCc2cn(C)c3ccccc23)CC1,15.5% (inactive)
20,COC(=O)CSC1=C(C#N)C(c2ccccc2OC)C(C(=O)OC)C(=O)N1 (stereo unspecified),55.4% (active)
21,CC(=O)N1CSCC1C(=O)O (stereo unspecified),2.2% (inactive)
22,C/C(=C\c1ccco1)C1Nc2cccc3cccc(c23)N1,72.8% (active)
23,N#CC1=C(N)Oc2c(sc3ccccc23)C1c1ccco1 (stereo unspecified),22.6% (inactive)
24,Cc1ccccc1C(=O)N1CCC(C(=O)Nc2ccc(S(=O)(=O)N(C)C(C)C)cc2)CC1,25.1% (inactive)

row,Compound,inhibition
1,O=C(c1cccc(C(=O)N2CCc3ccccc32)n1)N1CCc2ccccc21,12.3% (inactive)
2,CCCCOc1ccc(CSC(=N)N)cc1[N+](=O)[O-],16.6% (inactive)
3,CCCCc1nc(NCCN)c(C#N)c2c1CSC(C)(C)C2,25.3% (inactive)
4,COc1ccc(C2C3=C(OC(C)=O)c4ccccc4C3=Nc3c2c(=O)n(C)c(=O)n3C)cc1 (stereo unspecified),-6.9% (inactive)
5,CCC(CC)C(=O)Nc1cc(C(=O)OC)cc(C(=O)OC)c1,1.1% (inactive)
6,Cc1ccccc1NC(=O)NCc1ccco1,-11.9% (inactive)
7,O=[n+]1c2c(n([O-])c3cc(Br)ccc31)CCC2,21% (inactive)
8,Cc1cc(=O)oc(C)c1C(=O)Nc1cnc2ccccc2c1,0.8% (inactive)
9,CCOc1cc(C(=O)N2CCc3cc(OC)c(OC)cc3C2)ccc1OC(F)F,51.6% (active)
10,Cc1nnc(SCC(=O)NCCOc2ccc(Cl)cc2)n1-c1ccccc1,95.6% (active)
11,C/C=C/C(=O)OCC(=O)Nc1ccc(F)cc1Cl,16.4% (inactive)
12,CCc1ccc(-c2cc(C(=O)NCc3ccco3)c3ccccc3n2)s1,11.6% (inactive)
13,O=C(CCCn1c(SCC(=O)c2ccccc2)nc2ccccc2c1=O)NCC1CCCO1 (stereo unspecified),58.1% (active)
14,CCc1nc(Nc2ccc3nccnc3c2)c2oc3ccccc3c2n1,-11.6% (inactive)
15,CCCC(=O)Nc1ccc(Cl)c(NC(=O)c2ccc(Br)o2)c1,12.5% (inactive)
16,CCOc1ccc(NC(=O)C2CC(=O)N=C(N)S2)cc1 (stereo unspecified),-0.4% (inactive)
17,COc1ccc(-c2nc3ccccc3n2CCC(C)C)cc1OC,61.3% (active)
18,CCOc1ccc2nc(N3CCCN(C(=O)Nc4ccccc4C)CC3)c(C#N)cc2c1,89.4% (active)
19,O=S(=O)(CCc1nc2ccccc2o1)c1ccc(Cl)cc1,30.1% (inactive)
20,Cc1cc2nc(-c3ccc(NC(=O)c4cccnc4)cc3)oc2cc1C,-3.8% (inactive)
21,CCc1c(-c2ccccc2)nc(N)c(C#N)c1-c1cccs1,2.8% (inactive)
22,CCOC(=O)c1nc(Nc2ccc(C(=O)OC)cc2)c2ccccc2n1,49.1% (inactive)
23,Cc1ccc(F)cc1NC(=O)c1cccc(N(C)C)c1,8.6% (inactive)
24,CCSc1nnc(-c2cc3c(s2)-c2ccccc2CC3)o1,-5.2% (inactive)

row,Compound,inhibition
1,CCOC(=O)N1CCC(O)(c2cc(C)c(C)cc2C)CC1,43.5% (inactive)
2,CCOC(=O)c1cnc(SC)nc1Sc1ccc(Cl)cc1Cl,25.2% (inactive)
3,CCCN1C(=O)C(NC(C)=O)c2cc(OC)ccc21 (stereo unspecified),-12.9% (inactive)
4,COc1ccccc1Cc1nc(-c2ccc(C)cc2)no1,35.6% (inactive)
5,O=C(Nc1ccccc1Cl)N1CCN(c2ccc3nncn3n2)CC1,24.1% (inactive)
6,CCc1nc2ccccc2n(CCOCCOCCn2c(=O)c(CC)nc3ccccc32)c1=O,24.1% (inactive)
7,Cc1ccc(-n2c(C)cc(/C=N/Nc3ccc([N+](=O)[O-])cn3)c2C)c(C)c1,-0.3% (inactive)
8,O=C(O)C1OC(C(=O)O)C2C1C(F)(F)C2(F)F (stereo unspecified),-0.7% (inactive)
9,O=C(Nc1ccccc1)OCc1cc(-c2ccc(Cl)cc2)on1,16.6% (inactive)
10,Cc1ccc(/C=N/NC(=O)Cn2nc(C)c(Br)c2C)o1,50.5% (active)
11,COc1ccccc1NC(=O)CSc1nc2sc(C)c(C)c2c(=O)n1Cc1ccco1,92.9% (active)
12,O=C(NC1CCCCC1)c1ccc2c(=O)n(CC3CCCO3)c(=O)[nH]c2c1 (stereo unspecified),0.4% (inactive)
13,CC(C)Nc1nc(N(c2ccccc2)c2ccccc2)nc(-n2ccnc2)n1,39.2% (inactive)
14,CCOC(=O)C(CC)Sc1ncnc2c1nnn2-c1ccc(F)cc1 (stereo unspecified),10.5% (inactive)
15,Cc1cccc(NC(=O)/C(=C\c2ccco2)NC(=O)c2ccccc2)c1,13.6% (inactive)
16,Cc1ccc(C(=O)N2CCN(C(=O)N3CCOCC3)CC2)cc1,7.4% (inactive)
17,COc1ccc2c(c1OC)C(=O)N(c1ncn[nH]1)C2,-17.6% (inactive)
18,COCCN1C(=O)c2oc3c(C)cc(C)cc3c(=O)c2C1c1cccc(O)c1 (stereo unspecified),70.6% (active)
19,COc1ccccc1N=C1SC(C)CN1C(=O)C1CCC1 (stereo unspecified),-1.1% (inactive)
20,Cc1ccc(S(=O)(=O)NCc2cn3ccsc3n2)c(C)c1,11.3% (inactive)
21,CCc1nnc(NC(=O)CCC(=O)O)s1,-16.3% (inactive)
22,COc1ccc(-c2[nH]nc(-c3ccccc3)c2-c2nc3ccccc3[nH]2)cc1,11.3% (inactive)
23,c1ccc2c(c1)OCC(CNc1ncnc3nc[nH]c13)O2 (stereo unspecified),4% (inactive)
24,Cc1nc2nc[nH]n2c(=O)c1NC(=O)c1cccc(OCC(C)C)c1,-12.5% (inactive)

row,Compound,inhibition
1,Cc1cc(C)cc(N(CC(=O)Nc2c(C)n(C)n(-c3ccccc3)c2=O)S(C)(=O)=O)c1,63.2% (active)
2,O=C(NC(Cc1ccccc1)C(=O)N1CCCC1C(=O)O)c1ccccc1 (stereo not drawn) (Bz-Phe-Pro-OH; configuration not given here),-4.1% (inactive)
3,O=C(NNC(=O)c1cccnc1)Nc1ccccc1,-10.3% (inactive)
4,Cc1nn(C)cc1C(=O)NNC(=S)Nc1ccc(Cl)cc1,8.5% (inactive)
5,CC(C)Cn1c(CN(Cc2ccccc2)Cc2ccccc2)nc2c1c(=O)n(C)c(=O)n2C,17.7% (inactive)
6,Cc1ccc(CNC(=O)CCCNC(=O)c2ccc(Cl)cc2)n1C,60.2% (active)
7,CN1CCN(CC(O)COCc2ccc3c(c2)OCO3)CC1 (stereo unspecified),-20.9% (inactive)
8,COC(=O)C1C(=O)NCC1c1ccc(C)cc1 (stereo unspecified),10.9% (inactive)
9,CCn1c(O)c(N=NC2=NC(=O)CS2)c2cc(C)ccc21,14.8% (inactive)
10,CCC(=O)Nc1cccc(NC(=O)CSc2nnc(-c3ccc(NS(C)(=O)=O)cc3)n2C)c1,23.6% (inactive)
11,O=C(Nc1ccccc1F)C1C2C=CC3(O2)C1C(=O)N(c1cccnc1)C3C(=O)NC1CCCCC1 (stereo unspecified),-8.2% (inactive)
12,CCCCn1c(SCC(=O)NCCc2ccc(OC)c(OC)c2)nc2c1c(=O)n(C)c(=O)n2C,-14.1% (inactive)
13,CN1/C(=C\C=C2\N=C(c3ccc(F)cc3)OC2=O)C(C)(C)c2ccccc21,45.9% (inactive)
14,CCC(=O)N(Cc1cc2cc(OC)ccc2[nH]c1=O)c1ccccc1C,21.8% (inactive)
15,Cc1cccc(NC(=O)CN2C(=O)CNC2=O)c1,-10.1% (inactive)
16,COc1ccc(C(=O)Nc2ccccc2C(=O)N/N=C/c2ccccc2OC)cc1,-5.9% (inactive)
17,CC1CCCCN1CC(=O)NCc1ccc2c(c1)OCO2 (stereo unspecified),69.6% (active)
18,CCc1ccc(Nc2ncc3c(n2)CC(c2ccco2)CC3=O)cc1 (stereo unspecified),1% (inactive)
19,CCC(=O)Nc1nc2ccccc2n1Cc1ccccc1C,49.7% (inactive)
20,CCN(CC)C(=O)CSc1nnc(-c2ccc(S(=O)(=O)NCc3ccccc3Cl)cc2)o1,65.4% (active)
21,CCOC(=O)c1ccc(NC(=O)CSc2nnc(COc3ccccc3OC)n2C)cc1,38.9% (inactive)
22,COc1ccc(-c2[nH]nc3c2C(c2ccncc2)C(C#N)=C(N)O3)cc1 (stereo unspecified),-1.2% (inactive)
23,COC(=O)c1cc(Cl)c(NC(=O)c2ccco2)cc1OC,9.4% (inactive)
24,COc1ccc(C(=O)Nc2nc(-c3ccc(S(=O)(=O)N4CCOCC4)cc3)cs2)cc1,14.6% (inactive)
